# Assay results taken from PubChem BioAssay AID652042 (Broad Institute, 2013).
# The whole screen tested about 1,100 compounds, of which about 350 (32%) were called active. No rule for the calls is given here. A selection follows. Results with a measured potency or affinity are listed apart.
# Experiment: CEM21 lymphoblast cell cytotoxicity, dose response, cytotoxicity control for viral fusion inhibitor project, CellTiter-Glo luminescence, cherry-picked (AID 652042)
# Settings: CEM21 cells viability, CellTiter-Glo ATP luminescence, 24 h; series mostly up to 35 µM; activity change, negative = cytotoxicity: at the top concentration
row,SMILES,"activity change, negative = cytotoxicity"
1,COc1ccc(C(=O)C(C)N(C(=O)c2ccc(Cl)cc2Cl)N2C(=O)C3C4C=CC(C4)C3C2=O)cc1 (stereo not given),-14% (inactive)
2,COc1ccc(Cn2nnnc2C(c2cc3cc(C)cc(C)c3[nH]c2=O)N2CCOCC2)cc1 (stereo not given),1.27% (inactive)
3,O=C(N(c1ccccn1)c1ccccn1)C12CC3CC(CC(Cl)(C3)C1)C2,-0.057% (inactive)
4,COC(=O)[C@@]1(Cc2ccc(F)cc2)[C@H]2c3cc(C(=O)N(C)C)n(CCO)c3C[C@H]2CN1C(=O)c1ccccc1,4.85% (inactive)
5,Cc1cc(Cl)ccc1OCCCC(=O)Nc1cc(S(=O)(=O)N2CCOCC2)ccc1N1CCOCC1,-2.78% (inactive)
6,O=C(CCCOc1ccc(Cl)cc1Cl)Nc1cc(S(=O)(=O)N2CCOCC2)ccc1N1CCOCC1,-10.9% (inactive)
7,COC(=O)C1CCN(C(=O)COC(=O)c2cc(S(=O)(=O)N3CCOCC3)ccc2C)CC1,2.66% (inactive)
8,O=C(COC(=O)c1cc(S(=O)(=O)N2CCOCC2)ccc1O)NCc1ccc2c(c1)OCO2,7.4% (inactive)
9,CC(C)(C)C1CCc2onc(C(=O)NCc3ccc(F)cc3)c2C1 (stereo not given),-14.6% (inactive)
10,Cn1c(=O)[nH]c2cc3ccccc3cc21,-6.26% (inactive)
11,N#Cc1ccc(CN2CCN(C(=O)CNC(=O)Cc3cccc4ccccc34)CC2)cc1,-15.3% (inactive)
12,CCCCNC(=O)C[C@H]1C[C@@]2(C(=O)OC)C(=C[C@H](C(C)(C)C)O[C@@H]2C)N(Cc2ccc3c(c2)OCO3)C1=O,-9.67% (inactive)
13,C=C(C)CN(CC)c1nc(N)c2c(N)nc3c(c2c1C#N)CC(=O)N3C12CC3CC(CC(C3)C1)C2,-28.7% (inactive)
14,CN(C[C@H](Cc1ccccc1)N(C[C@H](Cc1ccccc1)N(CC1(c2ccccc2)CC1)N=O)N=O)N=O,-8.9% (inactive)
15,COc1ccc2ncn(-c3ccccc3)c2c1,-2.1% (inactive)
16,COC(=O)[C@@]1(C)[C@H]2C(=O)N(Cc3ccccc3)C(=O)[C@H]2[C@H]2CN=C(SCc3ccccc3)N21,-3.46% (inactive)
17,CCOc1ccc2c(c1)-c1c(ssc1=S)C(C)(C)N2C(=O)c1ccco1,-29.3% (inactive)
18,CCn1c(COc2ccc(Cl)cc2)nnc1SCc1nc2ccccc2[nH]1,-21.6% (inactive)
19,COCCN(C(=O)COC(=O)C12CC3CC(CC(Cl)(C3)C1)C2)c1c(N)n(Cc2ccccc2)c(=O)[nH]c1=O,5.3% [at 16 µM] (inactive)
20,COCCCN(C(=S)NC(=O)C12CC3CC(CC(C3)C1)C2)c1c(N)n(Cc2ccccc2)c(=O)[nH]c1=O,6.22% (inactive)
21,CCOc1ccccc1C(=O)NCC(=O)NNC(=O)CN(C)S(=O)(=O)c1ccc(Cl)cc1,-8.4% (inactive)
22,Cc1cc(C)nc(/N=C(\N)Nc2ccc(CC(=O)OC(C)C)cc2)n1,-16.5% (inactive)

row,SMILES,"activity change, negative = cytotoxicity"
1,CCCC[C@H](CN(N=O)[C@@H](Cc1ccccc1)CN(C)N=O)N(CCc1ccccc1)N=O,-7.7% (inactive)
2,CN(C(=O)c1cccc(NC(=O)Cc2cccc(NC(=O)C3CCCN(C(=O)C4CCC4)C3)c2)c1)C1CCC1 (stereo not given),-1.65% (inactive)
3,O=C1c2cccnc2C(Nc2ccc(S(=O)(=O)N3CCCCCC3)cc2)N1Cc1ccccc1 (stereo not given),-1.75% (inactive)
4,C[C@H]1CN([C@@H](C)CO)C(=O)c2ccccc2-c2ccccc2CO[C@@H]1CN(C)C(=O)CCC(F)(F)F,1% (inactive)
5,C[C@H]1CN([C@@H](C)CO)C(=O)c2ccccc2-c2ccccc2CO[C@H]1CN(C)S(=O)(=O)c1cccc(C#N)c1,-13.5% (inactive)
6,CC(OC(=O)c1ccc(NC(=O)CC#N)cc1)C(=O)NCCC1=CCCCC1 (stereo not given),-9.3% (inactive)
7,Cc1nc2ccccc2c2oc(C(=O)NCc3ccc4c(c3)OCO4)cc12,-2% (inactive)
8,Cc1ccc(S(=O)(=O)NCC(=O)OCC(=O)NCc2ccc3c(c2)OCO3)cc1,9.32% [at 16 µM] (inactive)
9,C[C@@]12C(=O)N(c3cccc(Cl)c3)C(=O)N1[C@H](c1ccc(Cl)cc1)[C@@H]1C(=O)N(C3CCCCC3)C(=O)[C@@H]12,-18.4% (inactive)
10,COc1ccc(C(O)c2nc3ccccc3n2C)cc1OC (stereo not given),-1.11% (inactive)
11,CCCCCCCn1c(NC(=O)CC)nc2ccccc21,-26% (inactive)
12,Cc1ccc2cc(C#N)c(NCCNC(=O)C3CCC3)nc2c1C,-0.969% (inactive)
13,CC1=NN(C(=O)c2ccccc2)C(O)(c2ccc(Br)cc2)C1 (stereo not given),-5.67% (inactive)
14,Cc1ccc(S(=O)(=O)N(C)C[C@@H]2Oc3ccc(NC(=O)Cc4cn(C)c5ccccc45)cc3CC(=O)N([C@H](C)CO)C[C@@H]2C)cc1,-7.68% (inactive)
15,CC(C)CNC(=O)c1ccccc1NC(=O)c1ccccc1N(C)S(=O)(=O)c1ccccc1,-4.43% (inactive)
16,CNC[C@H]1Oc2c(NC(=O)Nc3cccc4ccccc34)cccc2C(=O)N([C@H](C)CO)C[C@H]1C,-11.5% (inactive)
17,CC(=O)c1c(C)[nH]c(C(=O)OCC(=O)Nc2ccc(Cl)c(S(=O)(=O)N(C)C)c2)c1C,-12% (inactive)
18,Cc1nc2ccc(NC(=O)c3cc(S(=O)(=O)N(C)c4ccccc4)ccc3Cl)cc2s1,-9.18% (inactive)
19,CC[C@@]1(C(=O)OC)N[C@H](CN(C)C(=O)Nc2ccc(OC)cc2)[C@@H]2C(=O)N(Cc3ccccc3)C(=O)[C@@H]21,1.04% (inactive)
20,COc1ccc(CCNC(=O)COC(=O)c2cccn2C)cc1,3.42% (inactive)
21,COc1ccc(CCCC(=O)NCCc2ccccc2)c(C)c1,3.67% (inactive)
22,CCOC(=O)c1c(C)[nH]c(C)c1C(=O)COC(=O)[C@@H](NC(=O)c1ccccc1OCC)C(C)C,-7.56% (inactive)

row,SMILES,"activity change, negative = cytotoxicity"
1,COc1ccccc1N(C)S(=O)(=O)c1ccc(Cl)c(C(=O)NCC2(N(C)C)CCCCC2)c1,-3.25% (inactive)
2,C[C@H](CO)N1C[C@H](C)[C@@H](CN(C)S(=O)(=O)c2ccc(F)cc2)Oc2ccc(NS(=O)(=O)c3cn(C)cn3)cc2CC1=O,-1.97% (inactive)
3,CC(C)(C)N1C(=O)[C@H]2[C@@H](c3ccc(Br)cc3)N3C(=O)N(c4cccc(Cl)c4)C(=O)[C@@]3(C)[C@H]2C1=O,-7% (inactive)
4,CC[C@@]12C(=O)N(c3cccc(F)c3)C(=O)N1[C@H](c1ccc(Br)cc1)[C@@H]1C(=O)N(C(C)(C)C)C(=O)[C@@H]12,-2.79% (inactive)
5,Cc1cc(C)c2nc(C(F)(F)F)nc(N3CCN(C(=O)c4ccco4)CC3)c2c1,-15.5% (inactive)
6,CCC(NS(=O)(=O)c1c(C)[nH]c(=O)[nH]c1=O)C12CC3CC(CC(C3)C1)C2 (stereo not given),-0.446% (inactive)
7,CC1=C(C(=O)OCc2ccc3c(c2)OCO3)C(c2ccc(F)cc2)NC(=O)N1 (stereo not given),-24.2% (inactive)
8,COC(=O)C1=C(C)N(Cc2ccc(Cl)cc2)C(=S)NC1c1ccc(OC)cc1 (stereo not given),-15.5% (inactive)
9,CCN(CC)CCN(C(=O)c1cc(Cl)sc1Cl)c1nc2cc3c(cc2s1)OCO3,-6.58% (inactive)
10,CCN(C[C@H]1N[C@@](C)(C(=O)OC)[C@H]2C(=O)N(Cc3ccccc3)C(=O)[C@@H]12)C(=O)Nc1ccc(C)cc1,0.443% (inactive)
11,COc1ccc(S(=O)(=O)n2ccc(-c3ccc(OCCN(C)c4ccccn4)cc3)n2)cc1,-11% (inactive)
12,S=c1nc[nH]c2c1[nH]c1ccc(Cl)cc12,4.8% (inactive)
13,Clc1ccc2c(c1)C1=C(C(c3ccncc3)O2)C(c2ccc(Br)cc2)n2ncnc2N1 (stereo not given),-15.2% (inactive)
14,CCS(=O)(=O)N1Cc2ccccc2CC1C(=O)NCC12CC3CC(CC(C3)C1)C2 (stereo not given),-8.57% (inactive)
15,CCN1C[C@@H]2[C@@H]3C(=O)N(Cc4ccccc4)C(=O)[C@@H]3[C@](CC)(C1=O)N2C(=O)c1ccc(C(C)(C)C)cc1,-8.21% (inactive)
16,C[C@@]12C(=O)N(Cc3ccc(F)cc3)CC(=O)N1[C@H]1c3cc(Cl)ccc3OC[C@@H]1[C@@H]2c1ccccc1,-14.9% (inactive)
17,COc1ccc2c(c1)[C@H]1[C@H](CO2)[C@H](c2ccccc2)[C@]2(C)C(=O)Nc3cc(OC)c(OC)cc3C(=O)N12,-21.9% (inactive)
18,O=C(O)c1cccc(COc2ccc3c(c2)CCC3)c1,-6.13% (inactive)
19,COc1ccc([C@H]2/C=C\CN(C(=O)C3CC3)[C@@H](C)C(=O)N2Cc2ccc(F)cc2)cc1,-13% (inactive)
20,CCC(C)(C)NC(=O)C(c1ccc(C)cc1)N(CC1CCCO1)C(=O)c1csnn1 (stereo not given),-7.66% (inactive)
21,O=C(CN1CCCN(Cc2ccc(F)cc2Cl)C1=O)NC1CCCCCCC1,-13.4% (inactive)
22,CCN(CCn1cccn1)C(=O)CC1C(=O)NCCN1CCc1ccccc1 (stereo not given),0.382% (inactive)

row,SMILES,"activity change, negative = cytotoxicity"
1,O=C(C[C@H]1C[C@@H]2c3cc(NC(=O)C4CCC4)ccc3O[C@@H]2[C@@H](CO)O1)NCC(F)(F)F,0.34% (inactive)
2,Cc1ccc(C)c(CS(=O)(=O)c2cn(CC(=O)N3CCC(C)CC3)c3ccccc23)c1,-0.307% (inactive)
3,CCCCN1CC(=O)N2[C@H]3c4ccccc4OC[C@@H]3[C@H](c3ccccc3)[C@]2(C)C1=O,-0.526% (inactive)
4,Cc1ccc(-n2nnnc2SCn2nnc3ccccc3c2=O)c(C)c1,-14.6% (inactive)
5,COc1cc(CSc2nnnn2-c2ccc(C)cc2)cc(OC)c1OC,-10.6% (inactive)
6,O=C(NCc1ccccc1)[C@@H]1CCCN1C(=O)[C@@H]1CCCN1C(=O)c1cccc2ccccc12,-11.3% (inactive)
7,Cc1ccc(S(=O)(=O)N2CCC(=O)N(CCOCc3ccc(C(F)(F)F)cc3)CC2)cc1,-20.8% (inactive)
8,NC(=O)c1sc2nc3c(c(-c4ccccc4)c2c1N)CCC3,-5.51% (inactive)
9,COc1ccc(N(CC(=O)NCCSCc2ccc(Cl)cc2)S(C)(=O)=O)cc1Cl,-10.3% (inactive)
10,Cc1ccc(N2C(=O)N3[C@H](c4cccc(C)c4)[C@@H]4C(=O)N(Cc5ccccc5)C(=O)[C@@H]4[C@]3(C)C2=O)cc1,-4.42% (inactive)
11,O=C(NCc1ccco1)c1ccc(Cn2c(=O)c3sccc3n(Cc3ccc(F)cc3)c2=O)cc1,-5.39% (inactive)
12,CC(=O)Nc1ccc(C(=O)OCC(=O)NC(=O)NCc2ccccc2)cc1,0.697% (inactive)
13,CCCOc1ccc(C(F)(F)F)cc1NC(=O)CCc1c(C)noc1C,-8.86% (inactive)
14,CCN(C[C@H]1N[C@@](CC)(C(=O)OC)[C@H]2C(=O)N(Cc3ccccc3)C(=O)[C@@H]12)S(=O)(=O)c1ccc(OC)cc1,-6.24% (inactive)
15,O=C1CC(C(=O)N(CC2CCCO2)C(C(=O)NC2CCCCC2)c2ccncc2)CS1 (stereo not given),4.43% (inactive)
16,OC1(c2ccc(OC(F)F)cc2)CSC(=Nc2cccnc2)N1C1CC1 (stereo not given),-22.7% (inactive)
17,C[C@H]1CN([C@@H](C)CO)C(=O)Cc2cc(NC(=O)Cc3ccccc3)ccc2O[C@H]1CN(C)S(=O)(=O)c1cccs1,1.15% (inactive)
18,COc1ccc(S(=O)(=O)N(C)C[C@@H]2Oc3ccc(NC(=O)C4CCCCC4)cc3CC(=O)N([C@@H](C)CO)C[C@@H]2C)cc1,-3.64% (inactive)
19,Cc1noc(C)c1S(=O)(=O)N(C)C[C@@H]1Oc2ccc(NC(=O)NC3CCCCC3)cc2CC(=O)N([C@H](C)CO)C[C@@H]1C,-9.64% [at 30 µM] (inactive)
